Assay outcomes as filed in PubChem BioAssay.
JMJD2A Tudor inh: blocks the human JMJD2A Tudor domain | O75164 | AlphaScreen JMJD2A-Tudor / H3K4me3 peptide binding | Potency, µM (top dose mostly 114 µM), hits mostly inhibitors | 390,000 compounds, 4.4% hits | AID 504339; further: nearly all actives have a fitted effect of over 50% in size
G9a block: G9a (human) methyltransferase inhibition; Q96KQ7; G9a H3K9 monomethylation, AlphaScreen, 2 h; Potency, µM (doses to about 102 µM), usual class: inhibitors; 350,000 compounds, 8.8% hits; AID 504332; further: nearly all actives have a fitted effect of over 75% in size
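Chemiluminescent proximity detection of H3K9 monomethylation, read after 10 min bead incubation in the dark. Reaction: 20 nM G9a, 500 nM biotin-H3K9 peptide, 20 uM SAM cofactor, 2 h, room temperature, following 15 min enzyme-compound preincubation.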
L3MBTL1 inh: blocks human L3MBTL1; AlphaScreen L3MBTL1–H3K9me1 peptide binding; Potency, µM (top dose mostly 57.1 µM), actives largely listed as inhibitors; 230,000 compounds, 0.66% hits; AID 485360; further: nearly all actives have a fitted effect of over 60% in size
Target sequence (Q9Y468 whole entry, looked up): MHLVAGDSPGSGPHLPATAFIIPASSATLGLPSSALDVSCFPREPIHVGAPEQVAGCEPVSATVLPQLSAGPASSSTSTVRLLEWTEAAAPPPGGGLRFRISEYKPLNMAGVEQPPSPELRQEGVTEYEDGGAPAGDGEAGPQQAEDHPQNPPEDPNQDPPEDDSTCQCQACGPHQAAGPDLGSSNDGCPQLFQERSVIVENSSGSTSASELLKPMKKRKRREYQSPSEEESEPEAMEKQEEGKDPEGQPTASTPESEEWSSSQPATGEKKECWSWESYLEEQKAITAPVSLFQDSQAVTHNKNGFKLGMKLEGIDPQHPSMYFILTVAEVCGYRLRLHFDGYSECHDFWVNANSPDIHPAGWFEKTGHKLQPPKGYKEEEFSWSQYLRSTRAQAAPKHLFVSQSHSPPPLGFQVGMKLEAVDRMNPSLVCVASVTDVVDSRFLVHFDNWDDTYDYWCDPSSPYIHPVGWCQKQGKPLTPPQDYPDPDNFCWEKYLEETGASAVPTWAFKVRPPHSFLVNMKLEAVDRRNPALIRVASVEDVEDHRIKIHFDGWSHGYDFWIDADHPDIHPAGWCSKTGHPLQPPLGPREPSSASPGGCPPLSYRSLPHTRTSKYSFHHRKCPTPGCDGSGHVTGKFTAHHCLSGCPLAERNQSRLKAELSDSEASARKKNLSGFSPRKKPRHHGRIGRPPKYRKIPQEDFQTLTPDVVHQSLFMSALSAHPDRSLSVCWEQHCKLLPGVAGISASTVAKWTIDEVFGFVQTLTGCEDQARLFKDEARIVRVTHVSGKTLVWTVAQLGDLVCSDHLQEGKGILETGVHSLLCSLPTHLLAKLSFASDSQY
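Displacement of a biotinylated histone H3(1-15) peptide monomethylated at Lys9 (75 nM) from L3MBTL1 (50 nM) was measured by AlphaScreen after a 30 min room-temperature compound incubation; cefsulodin titration served as intraplate control.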
Sfp PPTase inh: Sfp phosphopantetheinyl transferase inhibition. Biochemical Sfp PPTase activity, qHTS. Potency, µM, most hits filed as inhibitors. 310,000 compounds, 3.5% hits;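 further: the enzyme is Sfp with the accession as filed and its product quenches rhodamine fluorescence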
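Fluorescence-quenching assay with 15 nM Sfp, 5 uM rhodamine-CoA and 12.5 uM BHQ-2-labelled ybbR peptide in pH 7.6 Hepes/MgCl2 buffer. Enzyme was pre-incubated with compound for 15 min at room temperature. Rate was taken from the 30-min fluorescence change (525/598 nm).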
BAZ2B inh: blocks human BAZ2B; AID 504333; Q9UIF8; 360,000 compounds, 4.4% hits; AlphaScreen BAZ2B-H3K14Ac peptide displacement; Potency, µM (titrated, usually from 114 µM), hits mostly inhibitors; further: nearly all actives have a fitted effect of over 60% in size
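In this displacement format the biotinylated H3(5-23) peptide acetylated at Lys14 serves as ligand at 50 nM, with BAZ2B at 50 nM in PBS pH 7.4 containing 0.01% Tween-20. Donor and acceptor beads are 10 ug/mL final.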
HP1b binding inh: inhibitors of HP1-beta chromodomain binding to methylated histone tails. 390,000 compounds, 0.56% hits. AID 540317. AlphaScreen HP1-beta / biotin-H3K9me3 peptide binding. P83916. Potency, µM (doses to about 114 µM), usual class: inhibitors; further: nearly all actives have a fitted effect of over 70% in size
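HP1-beta protein (50 nM final) preincubated 30 min at room temperature with biotinylated H3(1-18)K9me3 peptide (50 nM) in PBS pH 7.4, 0.01% Tween-20, then compound added for 30 min. AlphaScreen streptavidin donor/nickel chelate acceptor beads (10 ug/mL final), 30 min dark, luminescence read.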
Numbers stand for hits; [ ] = dose if it differs, or a comment. Hits are enriched below; roughly 12% of the tested compounds scored in any of these assays. The call rests on the fitted dose curve; in most records, active means well fitted curve in the direction sought with a large enough effect; inconclusive means small, poorly fitted or top-dose-only effect, or another doubt; inactive means no such curve, though single readings can be large; an effect the other way counts as inactive or inconclusive.

Results for COc1ccc(/C=C/C(=O)Nc2ccc(OC)nc2)cc1 ?
JMJD2A Tudor inh: inactive; G9a block: inactive; L3MBTL1 inh: inactive; Sfp PPTase inh: inactive; BAZ2B inh: inactive; HP1b binding inh: inactive

What do the screens show for `Cc1ccc(CNC(=O)C2CCN(S(=O)(=O)c3cccs3)CC2)o1`?
JMJD2A Tudor inh: inactive; G9a block: 8.9µM; L3MBTL1 inh: inactive; Sfp PPTase inh: 18µM; BAZ2B inh: inactive; HP1b binding inh: inactive

Results for COc1ccc(NC(=O)CCCn2c(=O)c3sccc3n(Cc3ccc(C)cc3C)c2=O)cc1 ?
JMJD2A Tudor inh: inactive; G9a block: inactive; L3MBTL1 inh: inactive; Sfp PPTase inh: 50.1µM; BAZ2B inh: inactive; HP1b binding inh: inactive

How did CN1CCc2c(n(CC(O)CN(CCO)CCO)c3ccccc23)C1=O (stereo not given) do in these assays?
JMJD2A Tudor inh: inactive; G9a block: 35µM; L3MBTL1 inh: inconclusive; Sfp PPTase inh: inconclusive; BAZ2B inh: inactive; HP1b binding inh: inactive

What do the screens show for `Cc1cccc(-n2c(SCC(N)=O)nnc2-c2ccccn2)c1C`?
JMJD2A Tudor inh: 79µM; G9a block: inactive; L3MBTL1 inh: inconclusive; Sfp PPTase inh: inactive; BAZ2B inh: 18µM; HP1b binding inh: inactive

How did CCc1noc(C)c1C(=O)Nc1nc2ccc(F)cc2s1 do in these assays?
JMJD2A Tudor inh: inactive; G9a block: 15.8µM; L3MBTL1 inh: inactive; BAZ2B inh: inactive; HP1b binding inh: inactive

How did CCCCOc1ccc(Cc2cnc(N)nc2N)cc1 do in these assays?
JMJD2A Tudor inh: inactive; Sfp PPTase inh: inactive; BAZ2B inh: inactive; HP1b binding inh: inactive

How did CCC1(c2ccc(Cl)cc2)NC(=S)N(c2ccc(C)cc2)N1 (stereo not given) do in these assays?
JMJD2A Tudor inh: 79.4µM; G9a block: 28.2µM; L3MBTL1 inh: inactive; Sfp PPTase inh: inconclusive; BAZ2B inh: inactive; HP1b binding inh: inactive

What do the screens show for `COc1ccc(S(=O)(=O)Nc2ccc3c(c2)CCCN3S(=O)(=O)c2ccc(C)cc2)cc1F`?
JMJD2A Tudor inh: inactive; G9a block: inactive[12.7 µM]; BAZ2B inh: inconclusive; HP1b binding inh: inactive

How did CC(C)c1ccc2c(c1)C(c1cccs1)=NNC(c1ccncc1)=N2 do in these assays?
JMJD2A Tudor inh: inactive; G9a block: 28µM; L3MBTL1 inh: inactive; Sfp PPTase inh: inactive; BAZ2B inh: inconclusive; HP1b binding inh: inactive

How did O=C1C(Cl)=C(Nc2ccccc2O)C(=O)N1c1ccccc1 do in these assays?
JMJD2A Tudor inh: 35µM; G9a block: 7.9µM; L3MBTL1 inh: inactive; Sfp PPTase inh: 22µM; BAZ2B inh: inconclusive; HP1b binding inh: inconclusive

What do the screens show for `O=C1C=C(c2ccccc2)OC(c2ccccc2)O1` (stereo not given)?
JMJD2A Tudor inh: inactive; G9a block: inconclusive; L3MBTL1 inh: inactive; Sfp PPTase inh: inactive; BAZ2B inh: 50µM; HP1b binding inh: inactive

How did CSCCC(NC(=O)c1ccccc1)C(=O)Nc1ccc(C)cc1 (stereo not given) do in these assays?
JMJD2A Tudor inh: inactive; G9a block: inactive; L3MBTL1 inh: inactive; Sfp PPTase inh: inactive; BAZ2B inh: inactive; HP1b binding inh: inactive

What do the screens show for `COc1ccc(Nc2nn3c(=O)c4cc5c(cc4nc3s2)OCO5)c(OC)c1`?
JMJD2A Tudor inh: inactive; G9a block: inactive; BAZ2B inh: inactive; HP1b binding inh: inactive

Results for C(=Nc1cccc2c(N=Cc3ccco3)cccc12)c1ccco1 ?
JMJD2A Tudor inh: inactive; G9a block: 39.8µM; L3MBTL1 inh: inactive; Sfp PPTase inh: inactive; BAZ2B inh: 28.2µM; HP1b binding inh: inactive

Results for CCOC(=O)CNC(=O)O[C@@H]1C(=O)c2cc(Br)ccc2O[C@H]1c1ccc2c(c1)OCO2 ?
Sfp PPTase inh: inactive

What do the screens show for `CN(C)S(=O)(=O)N1CCC(Oc2ccc(C(=O)N3CCCCCCC3)cc2)CC1`?
JMJD2A Tudor inh: inactive; G9a block: inconclusive; Sfp PPTase inh: inactive; BAZ2B inh: 56µM; HP1b binding inh: inactive

Results for COc1cc(/C=C/c2ccc3cccc(O)c3n2)cc(Cl)c1OC ?
JMJD2A Tudor inh: inactive; G9a block: inactive; Sfp PPTase inh: 50µM; BAZ2B inh: inconclusive; HP1b binding inh: inactive

Results for CC(C)[C@@H](CC(=O)N[C@@H]1CCNC[C@H]1C(=O)N[C@H](CC(=O)N[C@@H](CCC(=O)O)CC(=O)O)Cc1c[nH]c2ccccc12)NC(=O)C[C@H](Cc1c[nH]c2ccccc12)NC(=O)[C@@H]1CNCC[C@H]1N ?
Sfp PPTase inh: inactive

What do the screens show for `COc1ccc(CN2C(=O)c3cccnc3C2=O)cc1S(=O)(=O)N1CCCC(C)C1` (stereo not given)?
JMJD2A Tudor inh: inactive; G9a block: inactive; Sfp PPTase inh: inactive; BAZ2B inh: 56µM; HP1b binding inh: inactive

Results for C=CC[C@@H]1C=C[C@H](O/N=C(\C)CCN2CCCc3nc(C)c(C)cc32)[C@H](CO)O1 ?
Sfp PPTase inh: inactive

How did COc1ccc(C(=O)NCc2ccc3c(c2)CCN3C(=O)c2cccc(C)c2)cc1OC do in these assays?
JMJD2A Tudor inh: inactive; G9a block: inactive; BAZ2B inh: inactive; HP1b binding inh: inactive

What do the screens show for `CCOC(=O)C(=CN=C(N)Nc1nc2ccccc2o1)C(=O)OCC`?
JMJD2A Tudor inh: inactive; G9a block: inactive; L3MBTL1 inh: inactive; Sfp PPTase inh: inactive; BAZ2B inh: inactive; HP1b binding inh: inactive

How did O=C(CN1C(=O)c2ccccc2S1(=O)=O)Nc1ncc([N+](=O)[O-])s1 do in these assays?
JMJD2A Tudor inh: 3.5µM; G9a block: inconclusive; L3MBTL1 inh: inactive; BAZ2B inh: inconclusive; HP1b binding inh: inactive

How did CC(C)c1cnc2c(c1SCc1ccc([N+](=O)[O-])cc1)c(=O)n(C)c(=O)n2C do in these assays?
JMJD2A Tudor inh: inactive; G9a block: inconclusive; BAZ2B inh: inactive; HP1b binding inh: inactive

Results for O=C(c1noc2c1CCCC2)N1CCN(c2ccc(F)cc2)CC1 ?
JMJD2A Tudor inh: inactive; G9a block: inactive[2.33 µM]; L3MBTL1 inh: inactive; Sfp PPTase inh: inactive; BAZ2B inh: inactive; HP1b binding inh: inactive

Results for CCN(CC(=O)Nc1c(F)cccc1F)C(=O)c1ccc(N2CCCC2)c([N+](=O)[O-])c1 ?
JMJD2A Tudor inh: inactive; G9a block: inactive; L3MBTL1 inh: inactive; BAZ2B inh: inactive; HP1b binding inh: inactive

How did CN(CC(=O)Nc1ccccc1C(F)(F)F)C(=O)c1cc(-c2cccs2)nn1-c1ccccc1 do in these assays?
JMJD2A Tudor inh: inactive; G9a block: inactive[0.501 µM]; L3MBTL1 inh: inactive; BAZ2B inh: inactive; HP1b binding inh: inactive

How did Cc1ccc(-n2nc3c(=O)n(CC(=O)NCCc4ccc(Cl)cc4)nc(C)c3c2C)cc1 do in these assays?
JMJD2A Tudor inh: inactive; G9a block: inconclusive; Sfp PPTase inh: inactive; BAZ2B inh: 79µM; HP1b binding inh: inactive

Results for CCCOc1cccc(C2c3c(oc4ccccc4c3=O)C(=O)N2c2nncs2)c1 (stereo not given) ?
JMJD2A Tudor inh: inactive; G9a block: inactive; BAZ2B inh: inactive; HP1b binding inh: inactive

How did Cc1c(Cl)cccc1NS(=O)(=O)c1ccc2[nH]cc(C(=O)NC3CCCC3)c(=O)c2c1 do in these assays?
JMJD2A Tudor inh: inconclusive; G9a block: inconclusive; HP1b binding inh: inactive

What do the screens show for `COc1ccc(NC(=O)C2=C(C)Nc3nc(SCc4ccccc4C)nn3C2c2cc(OC)c(O)c(OC)c2)cc1` (stereo not given)?
JMJD2A Tudor inh: inactive; G9a block: inactive; BAZ2B inh: 79.4µM; HP1b binding inh: inactive

How did CCOc1ccc(CCNC(=O)c2cn(CC)c3ccc(S(=O)(=O)N4CCCCCC4)cc3c2=O)cc1OCC do in these assays?
JMJD2A Tudor inh: inconclusive; G9a block: inactive; HP1b binding inh: inactive
